Inconclusive results are not listed. Entries that show only a call come without a potency. Activity calls are given as the source filed them. The call rests on the fitted dose curve; in most records, active means well fitted curve in the direction sought with a large enough effect; inconclusive means small, poorly fitted or top-dose-only effect, or another doubt; inactive means no such curve, though single readings can be large; an effect the other way counts as inactive or inconclusive.

For the first test, the target named is Luciferin 4-monooxygenase (Photinus pyralis) (UniProt P08659). Briefly: Primary firefly luciferase (FLuc) qHTS assay for identification of artifact compounds. (AID 1845220). Further: nearly all actives have a fitted effect of over 60% in size. Particulars: purified firefly luciferase, luminescence, 5 min; series mostly up to 54.1 µM. An outline of the steps: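 Enzymatic FLuc inhibition assay: compounds pre-exposed to luciferin/ATP (10 uM each) for 15 min, then purified P. pyralis enzyme at 10 nM added. Read-out: luminescence at 5 min.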
For orientation: Quantitative high-throughput screening tests each substance at several concentrations.
Consider `COc1ccc(CCC(=O)O)c(O[C@@H]2O[C@H](CO)[C@@H](O)[C@H](O)[C@H]2O)c1`, for which the Potency entry is “inactive”.

As to `Cc1ccc(-n2nc(C(C)(C)C)cc2NC(=O)Nc2cc(COc3cccnc3)[nH]n2)cc1`, the Potency result was “inactive”.

As to `C=CC(C)(O)CC/C=C(\C)COC1O[C@H](CO)[C@@H](O)[C@H](O)[C@H]1O` (some centres undefined), the Potency entry is “inactive”.

On to `O=C(N[C@@H]1CC[C@@H](c2cccc(F)c2F)CN(CC(F)(F)F)C1=O)N1CCC(n2c(=O)[nH]c3ncccc32)CC1`, for which the Potency entry is “inactive”.

As to `CN1C(=O)N(c2cc(Cl)cc(Cl)c2)C(=O)[C@@]1(C)Cc1ccc(Br)cc1`, the Potency result is “inactive”.

Test system in another test: not listed separately
Briefly: Primary fluorescence-based thiol-reactive (MSTI) qHTS assay for identification of artifact compounds. (AID 1845221). Further: nearly all actives have a fitted effect of over 65% in size. Further: potency means the concentration at half of the fitted maximal effect.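 On activity change, negative = thiol reactive: thiol-reactive compounds lower the probe fluorescence signal.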 Particulars: MSTI thiol-reactivity probe, 1 h; series mostly up to 53.8 µM. Put shortly:
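Reactivity toward the thiol probe MSTI (4 uM) is scored by fluorescence at Ex/Em 525/598 nm after 1 h at room temperature. Acetyl-MSTI and MSTI define the activity scale.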
As to `C[C@@H]1O[C@@H](O[C@H]2[C@H](O)[C@@H](O)[C@H](OC(=O)[C@]34CCC(C)(C)C[C@H]3C3=CCC5[C@@]6(C)CC[C@H](O[C@@H]7O[C@H](C(=O)O)[C@@H](O)[C@H](O)[C@H]7O)C(C)(C)C6CC[C@@]5(C)[C@]3(C)CC4)O[C@@H]2CO)[C@H](O)[C@H](O)[C@H]1O` (some centres undefined), the activity change, negative = thiol reactive was 74.8% [at 11.5 µM] (inactive).

Regarding `O=C(OC[C@H]1O[C@@H](Oc2ccccc2CO)[C@H](O)[C@@H](O)[C@@H]1O)c1ccccc1`, the Potency is 10.4 µM (active).

On to `COc1cc(O)cc2c1C(=O)OC(C)C2` (centres undefined), for which the Potency entry is “inactive”.

Take `O=C(/C=C/C=C/c1ccc2c(c1)OCO2)N1CCCCC1`: the Potency entry is “inactive”.

As for `COC(=O)C1=COC(O[C@@H]2O[C@H](CO)[C@@H](O)[C@H](O)[C@H]2O)/C(=C\COC(=O)/C=C/c2ccccc2)C1CC(=O)OCCc1ccc(O)cc1` (some centres undefined), the Potency entry is “inactive”.

Take `CC1=C2CC3C(CCC3(C)O)C(C)(O)CC2OC1=O` (centres undefined): the Potency was 23.8 µM (active).

For `CC1=C(CO)CC(C(C)C2CCC3C4CC=C5CC(OC6OC(COC7OC(CO)C(O)C(O)C7O)C(O)C(O)C6O)CC(O)C5(C)C4CCC23C)OC1=O` (centres undefined), the Potency entry is “inactive”.

Take `C/C(=C\CO)CC/C=C(\C)C(=O)O[C@@H]1O[C@H](CO)[C@@H](O)[C@H](O)[C@H]1O`: the Potency entry is “inactive”.

In the case of `C[C@@H]1CCC2C(C)(C)[C@H](O)[C@H](O)C[C@]2(C)[C@@]12Cc1c(O)cc3c(c1O2)CN(CCCC(=O)O)C3=O` (some centres undefined), the Potency result was “inactive”.

With `CC(=O)O[C@@H]1C(=O)C(C)=C(CCC(C)CC(=O)O)[C@@]2(C)CCCC(C)(C)C12` (some centres undefined), the Potency entry was “inactive”.

Consider `COc1cc(C(=O)OCC2=CCC3C(C(=O)O)=COC(O[C@@H]4O[C@H](CO)[C@@H](O)[C@H](O)[C@H]4O)C23)ccc1O` (some centres undefined), for which the Potency is 11.6 µM (active).

Take `O=C(/C=C/N1C[C@@H]2C[C@@H]1CN2c1ccccn1)c1ccccc1O`: the Potency entry is “inactive”.

For `CC1OC(O[C@@H]2[C@H](O)[C@@H](OC3OC(CO)C(O)C(O)C3O)[C@H](OC(=O)[C@]34CCC(C)(C)C[C@H]3C3=CCC5[C@@]6(C)CC[C@H](O[C@@H]7O[C@H](C(=O)O)[C@@H](O)[C@H](O[C@@H]8OC[C@@H](O)[C@H](O)[C@H]8O)[C@H]7O[C@@H]7O[C@H](CO)[C@H](O)[C@H](O)[C@H]7O)[C@@](C)(C=O)C6CC[C@@]5(C)[C@]3(C)C[C@H]4O)O[C@@H]2C)C(O)C(O)C1OC1OCC(O)C(O)C1O` (some centres undefined), the activity change, negative = thiol reactive is 299% [at 6.41 µM] (inactive).

Take `CC(=O)O[C@H]1[C@H](O[C@H]2CC[C@]34C[C@]35CC[C@]3(C)[C@@H]([C@@]6(C)CC[C@@H](C(C)(C)O)O6)[C@@H](O)C[C@@]3(C)[C@@H]5C[C@H](O[C@@H]3O[C@H](CO)[C@@H](O)[C@H](O)[C@H]3O)[C@H]4C2(C)C)OC[C@@H](OC(C)=O)[C@@H]1O`: the Potency result was “inactive”.

With `CC(C)N(CCCNC(=O)Nc1ccc(C(C)(C)C)cc1)C[C@H]1O[C@@H](n2ccc3c(N)ncnc32)[C@H](O)[C@@H]1O`, the Potency result is “inactive”.

For the molecule `O=C(/C=C/c1ccc(O)c(O)c1)O[C@H]1[C@@H]2C=CO[C@@H](O[C@@H]3O[C@H](CO)[C@@H](O)[C@H](O)[C@H]3O)[C@@H]2[C@@]2(CO)O[C@@H]12`, the Potency was 2.07 µM (active).

On to `CC1(C)CCC2(C(=O)O)C(O)CC3(C)C(=CCC4C5(C)CCC(OC6OC(CO)C(O)C(O)C6OC6OC(CO)C(O)C(O)C6OC6OCC(O)(CO)C6O)C(C)(C)C5CCC43C)C2C1` (centres undefined), for which the activity change, negative = thiol reactive was 154% [at 11.5 µM] (inactive).

As for `CC1=C[C@H]2[C@@H](CC1=O)[C@H](C)C[C@H](O)[C@H]2C(C)C`, the Potency result was “inactive”.

On to `Cc1ccccc1NC(=O)Nc1ccc(CN2C(=O)N([C@@H](CC(C)C)C(=O)N[C@@H](CC(=O)O)c3ccccc3)C(=O)C2(C)C)cc1`, for which the Potency result was “inactive”.

Values taken from PubChem BioAssay (NCATS).
